The list is not random: actives were taken first. Their share in the collection is about 19%.
DT40 TDP1 CPT: DT40-hTDP1 cell growth loss with CPT | AID 686979 | Potency, µM (top dose mostly 46.2 µM), usual class: inhibitors | actives 12% (n = 420,000) | chicken DT40 Tdp1-/-;hTDP1 cells + 20 nM CPT, ATP luminescence, 48 h; further: nearly all actives have a fitted effect of over 55% in size
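Chicken DT40 Tdp1-/- cells stably complemented with human TDP1 were seeded at 400 cells/well in medium containing 20 nM camptothecin, exposed to pin-transferred compounds, and grown at 37 °C for at least 48 hr. Viability was read as ATP luminescence.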
HT1080-NT tox: kills 2HG-producing HT-1080-NT fibrosarcoma cells; actives 1.6% (n = 360,000); Potency, µM (series often up to 46.1 µM), usual class: cytotoxic; AID 686970; HT-1080-NT fibrosarcoma viability, CellTiter-Glo ATP luminescence, 48 h;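 further: NT is the 2HG producing partner of a matched IDH1 knockdown line; nearly all actives have a fitted effect of over 55% in size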
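Viability of the 2HG-overproducing fibrosarcoma line after 48 hours of compound exposure at 37 degrees C was determined by luminescence with CellTiter-Glo, and concentration-effect curves were then fitted and categorized.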
DT40 TDP1 no CPT: qHTS for Inhibitors of human tyrosyl-DNA phosphodiesterase 1 (TDP1): qHTS in cells in absence of CPT. Potency, µM (doses to about 46.2 µM), most hits filed as inhibitors. DT40 Tdp1-/- hTDP1 cells, no CPT, ATP luminescence, 48 h. actives 15% (n = 420,000); further: nearly all actives have a fitted effect of over 55% in size
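DT40 Tdp1-/-;hTDP1 cells, no CPT (DMSO vehicle only), 400 cells/well; compounds pin-transferred; ≥48 hr, 37 °C; CellTiter-Glo 30 min RT dark, luminescence read.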
HT1080 IDH1KD tx: kills HT-1080 cells with IDH1 knockdown; Potency, µM (highest dose often 46.1 µM), most hits filed as cytotoxic; actives 2% (n = 360,000); AID 686971; HT-1080 IDH1 knockdown viability, ATP luminescence, 48 h
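Knockdown cells (IDH1KD HT-1080) received compounds 2 h after plating at 750 cells/well and were kept 48 h at 37 °C in 5% FBS RPMI. A CellTiter-Glo luminescence read gave % activity for curve fitting.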
IL1B secr inh: inhibitors of inflammasome signaling (IL-1 beta secretion); THP-1 LPS/ATP IL-1B secretion, AlphaLISA, 16 h; hits give low values; activity change, % at 57.5 µM; actives 4.7% (n = 360,000); AID 743279; in the data active means activity change below about -50%; inconclusive means mostly about -30% to -49%
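THP-1 cells pretreated 1 hr with compounds (up to 57.5 uM final), then stimulated with LPS (250 ng/mL final) plus ATP (1.25 mM final); secreted IL-1B measured by AlphaLISA after 16 hr, decreased signal indicating inhibition.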
Each line names hits and unclear results; the compound was inactive in the other large screens. Unless noted, the call rests on the fitted dose curve; in most records, active means well fitted curve in the direction sought with a large enough effect; inconclusive means small, poorly fitted or top-dose-only effect, or another doubt; inactive means no such curve, though single readings can be large; an effect the other way counts as inactive or inconclusive.

COc1ccc(/C(N)=N/OC(=O)CCCc2ccccc2)cc1OC	none
O=C(c1ccco1)N1CCC2(CC1)CCN(C(c1ccccc1)c1ccccc1)CC2	DT40 TDP1 CPT inconclusive, DT40 TDP1 no CPT 21µM (no result: HT1080-NT tox, HT1080 IDH1KD tx, IL1B secr inh)
CCCN1CCc2c(sc(NC(=O)c3ccc(S(=O)(=O)N(C)c4ccccc4)cc3)c2C(N)=O)C1	DT40 TDP1 CPT 21µM, DT40 TDP1 no CPT inconclusive, HT1080 IDH1KD tx inconclusive
Cc1cc(-c2ccco2)c(C#N)c2nc3ccccc3n12	DT40 TDP1 CPT 14.6µM, DT40 TDP1 no CPT 18.4µM
CN(CCO)CCC(=O)NC1(C)CS(=O)(=O)CC1S(=O)(=O)O (stereo not given)	none
Cc1ccc(CNC(=O)C(C)n2ccc3cc(S(=O)(=O)N4CCCC4)ccc32)cc1 (stereo not given)	DT40 TDP1 CPT inconclusive, DT40 TDP1 no CPT 0.46µM (no result: HT1080-NT tox, HT1080 IDH1KD tx, IL1B secr inh)
Cc1ccc2c(c1)N(C(=O)N1CCC(C(=O)NCc3ccccc3F)CC1)CC(C)O2 (stereo not given)	DT40 TDP1 CPT inconclusive, DT40 TDP1 no CPT 18µM (no result: HT1080-NT tox, HT1080 IDH1KD tx, IL1B secr inh)
CC(NC(=O)c1cc2cc(Br)ccc2oc1=N)c1ccccc1 (stereo not given)	DT40 TDP1 CPT 16.4µM, DT40 TDP1 no CPT 16.4µM, IL1B secr inh -50.7
CCO[C@H]1OC(C(=O)N2CCN(Cc3ccccc3)CC2)=C[C@@H](c2coc3ccccc3c2=O)[C@@H]1CCCO	DT40 TDP1 CPT 26µM, DT40 TDP1 no CPT 23µM
CCOC(=O)C(=CNc1ccc(Cl)cn1)C(=O)OCC	DT40 TDP1 no CPT inconclusive
Cc1ccc(C(=O)NNC(=O)c2ccc(-n3cncn3)c([N+](=O)[O-])c2)cc1	none
Nc1cc2c3ccccc3ccc2c2ccccc12	DT40 TDP1 CPT inconclusive, DT40 TDP1 no CPT inconclusive, HT1080 IDH1KD tx inconclusive
COc1ccc(NC(=O)Nc2cccs2)cc1Cl	DT40 TDP1 CPT inconclusive, DT40 TDP1 no CPT 23.1µM, IL1B secr inh -52.4
COc1ccc(C(=O)NCCS(=O)(=O)N2CCN(Cc3ccccc3)CC2)cc1	DT40 TDP1 no CPT 29.1µM
COCCOC(=O)c1c(C)nc(SCC(=O)Nc2cccc3ccccc23)c(C#N)c1-c1ccco1	DT40 TDP1 CPT inconclusive, DT40 TDP1 no CPT 29µM
COc1ccc(NC(=O)COC(=O)/C=C/C(=O)OCC(=O)Nc2ccc(OC)c(Cl)c2)cc1Cl	DT40 TDP1 CPT inconclusive, HT1080-NT tox inconclusive, DT40 TDP1 no CPT inconclusive, HT1080 IDH1KD tx inconclusive, IL1B secr inh -103
O=[N+]([O-])c1ccc(S(=O)(=O)Nc2ccccn2)cc1	none
CCOC1=C2CN(S(=O)(=O)c3ccc(C)cc3)[C@@H](c3ccc(CC)cc3)C[C@H]2[C@H]2C(=O)N(c3ccccc3)C(=O)[C@H]2C1	none
COc1ccc(-c2nc3ccc(Br)cn3c2CC(C)(C)C)cc1OC	DT40 TDP1 CPT inconclusive, DT40 TDP1 no CPT inconclusive
Cc1ccc(C2=NS(=O)(=O)N(C)C(C(=O)Nc3ccc(F)cc3F)=C2)cc1	DT40 TDP1 CPT 21µM, DT40 TDP1 no CPT inconclusive
CCC1CCCCN1CC(=O)Nc1cc(C)c2c(=O)oc3ccccc3c2n1 (stereo not given)	none (no result: HT1080-NT tox, HT1080 IDH1KD tx, IL1B secr inh)
O=C(C#Cc1ccccc1)Nc1cccc(F)c1	DT40 TDP1 CPT 4.1µM, HT1080-NT tox inconclusive, DT40 TDP1 no CPT 5.8µM, HT1080 IDH1KD tx 3.7µM, IL1B secr inh -106
COC(=O)COc1cccc(NC(=O)c2cccc(C)c2)c1	none
O=C(c1ccc2c3n(nc2c1)-c1ccc(Cl)cc1CO3)N1CCOCC1	DT40 TDP1 CPT inconclusive, HT1080-NT tox inconclusive, DT40 TDP1 no CPT inconclusive
CSc1ccc(C(=O)C2CCCN(S(=O)(=O)c3c(C)noc3C)C2)cc1 (stereo not given)	DT40 TDP1 CPT inconclusive, DT40 TDP1 no CPT inconclusive, IL1B secr inh -52
COc1ccc(S(=O)(=O)N2CC(=O)Nc3ccccc32)cc1	none
COc1ccc2cc(/C=C/C(=O)N3CCN(CC(=O)N4CCCCCC4)CC3)ccc2c1	DT40 TDP1 CPT inconclusive, DT40 TDP1 no CPT inconclusive, IL1B secr inh inconclusive
COc1ccc(Cc2nnc(NC(=O)CS(=O)(=O)c3ccccc3)s2)cc1OC	none
COc1ccc(CCNC(=O)CSc2ccccc2)cc1OC	none
N#CC1=C(N)Oc2n[nH]c(-c3cccs3)c2C1C1C=CCCC1 (stereo not given)	IL1B secr inh -94
COc1ccc(C(C#N)=C2C=CC(=NO)C=C2)cc1	DT40 TDP1 CPT 5.2µM, HT1080-NT tox 15µM, DT40 TDP1 no CPT 10µM, HT1080 IDH1KD tx 10µM, IL1B secr inh -101
COc1ccc2[nH]c(=O)c(CN(C(=O)C(C)C)c3ccccc3OC)cc2c1	DT40 TDP1 CPT inconclusive, DT40 TDP1 no CPT inconclusive
COc1ccc(N(C(=O)c2snc(C(N)=O)c2N)C(C(=O)NC2CCCCC2)c2ccc(F)cc2)c(OC)c1 (stereo not given)	DT40 TDP1 CPT 2.9µM, DT40 TDP1 no CPT inconclusive
CCC1(c2ccccc2)NC(=O)N(CC(=O)NCc2ccccc2OC)C1=O (stereo not given)	none
Cc1ccccc1CNC(=O)COc1ccccc1	none
C[C@@H]1CN(Cc2ccc3c(c2)CN(Cc2cccn2-c2ccccn2)CCO3)C[C@H](C)O1	none (no result: HT1080-NT tox, HT1080 IDH1KD tx, IL1B secr inh)
O=C(O)Cc1cn(-c2ccccc2)nc1-c1ccccc1	none
CC(=O)c1cccc(-c2ccnc3c2CC(C(=O)Nc2cccc(N(C)C)c2)O3)c1 (stereo not given)	DT40 TDP1 CPT inconclusive, HT1080-NT tox inconclusive, DT40 TDP1 no CPT inconclusive, HT1080 IDH1KD tx inconclusive
CCNC(=O)C1(C)CCN(C(=O)c2c(F)ccc(C)c2F)C1 (stereo not given)	none

Source: PubChem BioAssay (National Center for Advancing Translational Sciences (NCATS))
